# Experimental data: PubChem BioAssay (NCATS)
# Results filed as inconclusive are left out. Where a call stands in place of a potency, no number is given. Active and inactive are the calls of the source. Calls come from the whole dose curve; as a rule, active = well fitted cell-killing curve with a large enough effect; inconclusive = small, poorly fitted or top-dose-only effect, or effect the other way; inactive = flat fitted curve, though single readings scatter.
# Test system: CAOV3
# Experiment: Primary qHTS to identify gynecologic anti-cancer compounds using libraries of approved drugs and bioactive compounds (AID 1345084); note: nearly all actives have a fitted effect of over 55% in size
# Conditions: Gynecologic cancer cell panel viability, ATPlite luminescence, 48 h; series mostly up to 57.5 µM
# In short: (§1)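 Cell viability after 48 h drug treatment, ATPlite luminescence readout; five doses.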
# Potency is the fitted concentration of half-maximal effect.
row,SMILES,Potency
1,c1ccc(-c2oc3ncnc(NC[C@@H]4CCCO4)c3c2-c2ccccc2)cc1,inactive
2,CC(=O)Nc1cccc(-n2c(=O)n(C3CC3)c(=O)c3c(Nc4ccc(I)cc4F)n(C)c(=O)c(C)c32)c1,inactive
3,CCCCn1c(=O)n(Cc2ccccc2F)c(=O)c2[nH]c(Cc3ccc(NC(C)=O)cc3)nc21,inactive
4,CC1CCN(c2cc(N3CCN(C)CC3)ccc2NC(=O)c2cc(C#N)c[nH]2)CC1,inactive
5,Cc1nc(C(=O)NCC(=O)O)c(O)c2ccc(Oc3ccccc3)cc12,inactive
6,COc1nccc(-c2c(-c3ccc(F)cc3)ncn2C2CCC(O)CC2)n1 (stereo not drawn),inactive
7,CC(C)(C)c1nc(-c2cccc(NS(=O)(=O)c3c(F)cccc3F)c2F)c(-c2ccnc(N)n2)s1,inactive
8,O=C(Nc1cccc(C(F)(F)F)c1)Nc1cc(S(=O)(=O)NC2CC2)ccc1-c1ccsc1,inactive
9,NS(=O)(=O)c1cc(Cl)c(Cl)c(S(N)(=O)=O)c1,inactive
10,CN1C(=O)C(Cc2c[nH]c3ccccc23)NC1=S (stereo not drawn),inactive

# Test system: CASKI
# Experiment: as above
# Conditions: Gynecologic cancer cell panel viability, ATPlite luminescence, 48 h; series mostly up to 57.5 µM
# In short: as §1
row,SMILES,Potency
1,OC[C@H]1O[C@@H](OCCc2ccc(O)cc2)[C@H](O)[C@@H](O)[C@H]1O,inactive
2,CC(C)(OCc1nn(Cc2ccccc2)c2ccccc12)C(=O)O,inactive
3,c1ccc(-c2oc3ncnc(NC[C@@H]4CCCO4)c3c2-c2ccccc2)cc1,inactive
4,CC(=O)Nc1cccc(-n2c(=O)n(C3CC3)c(=O)c3c(Nc4ccc(I)cc4F)n(C)c(=O)c(C)c32)c1,inactive
5,CN1CCN(c2cccc(Nc3nc4c(-c5ccc(S(C)(=O)=O)cc5)cccn4n3)c2)CC1,inactive
6,CCCCn1c(=O)n(Cc2ccccc2F)c(=O)c2[nH]c(Cc3ccc(NC(C)=O)cc3)nc21,inactive
7,CC1CCN(c2cc(N3CCN(C)CC3)ccc2NC(=O)c2cc(C#N)c[nH]2)CC1,inactive
8,Cc1nc(C(=O)NCC(=O)O)c(O)c2ccc(Oc3ccccc3)cc12,inactive
9,COc1nccc(-c2c(-c3ccc(F)cc3)ncn2C2CCC(O)CC2)n1 (stereo not drawn),inactive
10,CC(C)(C)c1nc(-c2cccc(NS(=O)(=O)c3c(F)cccc3F)c2F)c(-c2ccnc(N)n2)s1,inactive
11,C[C@H](c1ccc(F)cc1CCCC(=O)O)N(c1cc(F)ccc1F)S(=O)(=O)c1ccc(Cl)cc1,inactive
12,O=S(=O)(O)c1ccc2cc(N=Nc3cc(S(=O)(=O)O)c4cccnc4c3O)ccc2c1,inactive
13,O=C(Nc1cccc(C(F)(F)F)c1)Nc1cc(S(=O)(=O)NC2CC2)ccc1-c1ccsc1,inactive
14,C[C@@H](NC(=O)c1ncnc(N)c1Cl)c1ncc(C(=O)Nc2cc(C(F)(F)F)c(Cl)cn2)s1,inactive
15,COc1ccc(-c2ccc3ncc4c(c3c2)n(-c2ccc(N3CCNCC3)c(C(F)(F)F)c2)c(=O)n4C)cn1,0.794 µM (active)
16,CC1=C[C@@H]2[C@@H]([C@@H](O)C[C@@]3(C)[C@H]2C[C@@H](C)[C@]3(O)C(=O)CO)[C@@]2(C)Cc3cnn(-c4ccccc4)c3C=C12,inactive
17,CN1c2ccccc2C(=O)N2CCc3c([nH]c4ccccc34)C21 (stereo not drawn),7.08 µM (active)
18,NS(=O)(=O)c1cc(Cl)c(Cl)c(S(N)(=O)=O)c1,inactive
19,N#Cc1ccc(Oc2ccc3c(c2)COB3O)cc1,inactive
20,CN(C)c1nc(Cc2ccc(NC(=O)c3ccc(C(F)(F)F)cc3)cc2)nc(N(C)C)c1CC(=O)O,inactive
21,CN1C(=O)C(Cc2c[nH]c3ccccc23)NC1=S (stereo not drawn),inactive
22,CNc1nc(Nc2ccc(C(=O)N3CCOCC3)cc2OC)ncc1Cl,inactive

# Test system: Es-2
# Experiment: as above
# Conditions: Gynecologic cancer cell panel viability, ATPlite luminescence, 48 h; series mostly up to 57.5 µM
# In short: as §1
row,SMILES,Potency
1,OC[C@H]1O[C@@H](OCCc2ccc(O)cc2)[C@H](O)[C@@H](O)[C@H]1O,inactive
2,CC(C)(OCc1nn(Cc2ccccc2)c2ccccc12)C(=O)O,inactive
3,c1ccc(-c2oc3ncnc(NC[C@@H]4CCCO4)c3c2-c2ccccc2)cc1,inactive
4,CC(C)(O)CC(=O)NCCn1ccc2ncnc(Nc3ccc(Oc4cccc(C(F)(F)F)c4)c(Cl)c3)c21,inactive
5,CN1CCN(c2cccc(Nc3nc4c(-c5ccc(S(C)(=O)=O)cc5)cccn4n3)c2)CC1,inactive
6,CCCCn1c(=O)n(Cc2ccccc2F)c(=O)c2[nH]c(Cc3ccc(NC(C)=O)cc3)nc21,inactive
7,CC1CCN(c2cc(N3CCN(C)CC3)ccc2NC(=O)c2cc(C#N)c[nH]2)CC1,inactive
8,Cc1nc(C(=O)NCC(=O)O)c(O)c2ccc(Oc3ccccc3)cc12,inactive
9,Cc1cnc(Nc2cccc(CN3CCOCC3)c2)nc1Nc1cccc(S(=O)(=O)NC(C)(C)C)c1,inactive
10,COc1nccc(-c2c(-c3ccc(F)cc3)ncn2C2CCC(O)CC2)n1 (stereo not drawn),inactive
11,C[C@H](c1ccc(F)cc1CCCC(=O)O)N(c1cc(F)ccc1F)S(=O)(=O)c1ccc(Cl)cc1,inactive
12,O=S(=O)(O)c1ccc2cc(N=Nc3cc(S(=O)(=O)O)c4cccnc4c3O)ccc2c1,inactive
13,O=C(Nc1cccc(C(F)(F)F)c1)Nc1cc(S(=O)(=O)NC2CC2)ccc1-c1ccsc1,inactive
14,C[C@@H](NC(=O)c1ncnc(N)c1Cl)c1ncc(C(=O)Nc2cc(C(F)(F)F)c(Cl)cn2)s1,inactive
15,CN1c2ccccc2C(=O)N2CCc3c([nH]c4ccccc34)C21 (stereo not drawn),14.1 µM (active)
16,NS(=O)(=O)c1cc(Cl)c(Cl)c(S(N)(=O)=O)c1,inactive
17,N#Cc1ccc(Oc2ccc3c(c2)COB3O)cc1,inactive
18,CN(C)c1nc(Cc2ccc(NC(=O)c3ccc(C(F)(F)F)cc3)cc2)nc(N(C)C)c1CC(=O)O,inactive
19,Cc1cc(C(C)Nc2ccccc2)c2nc(N3CCOCC3)cc(=O)n2c1 (stereo not drawn),inactive
20,CN1C(=O)C(Cc2c[nH]c3ccccc23)NC1=S (stereo not drawn),inactive
21,CNc1nc(Nc2ccc(C(=O)N3CCOCC3)cc2OC)ncc1Cl,inactive
